Consider 24 compounds from PubChem BioAssay (EPA / NIEHS).

“And” between values parts separate entries of the source, which are not always exact repeats. Equal values may be shown once. Results filed as inconclusive are left out. The source holds several records for some structures; these can differ, active in one and inactive in another. The source made the active and inactive calls. Rule for the calls, unless noted: active = hit-call score of the fitted dose curve at least 0.9, where 1 is the maximum; inactive = score below 0.9.

A short description of assay [1]: ATG_TAL_CIS: Attagene CIS-FACTORIAL HepG2 Assay for human TAL Basal Promoter (AID 2282966).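 Note: background control endpoint measuring basal TAL promoter reporter mRNA not a specific factor.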 Particulars: HepG2 Attagene cis-factorial TAL promoter reporter; actives raise or lower the signal. An outline of the steps:
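HepG2, transient MRTU transfection, 24 h compound exposure; RNA → oligo(dT) RT → PCR → 6-FAM primer extension → HpaI digest → CE fluorescence. Bidirectional curve fit vs DMSO. Background-control readout.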

A short description of assay [2]: ATG_TGFb_CIS: Attagene CIS-FACTORIAL HepG2 Assay for human Transforming Growth Factor (TGF) (AID 2282967). As to conditions: HepG2 Attagene CIS TGFb reporter, mRNA transcription; actives raise or lower the signal. An outline of the steps: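 After a 24-hour incubation with compound, transfected HepG2 cells were lysed for RNA; reporter cDNA was amplified, fluorescently end-labeled and separated by CE. DMSO served as baseline for bidirectional fits.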

In assay [3] the target is X-box-binding protein 1 (Homo sapiens) (UniProt P17861). Kind of assay: ATG_Xbp1_CIS: Attagene CIS-FACTORIAL HepG2 Assay for human X-box Binding Protein 1 (XBP1) (AID 2282972). As to conditions: HepG2 XBP1 cis-element reporter, Attagene multiplex; actives raise or lower the signal. An outline of the steps: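 Changes in reporter transcript abundance, read by RT-PCR and capillary electrophoresis, reflect endogenous transcription factor activity. Transfected HepG2 cells received compound for 24 hours; DMSO defined baseline for bidirectional analysis.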

A short description of assay [4]: ATG_M_19_TRANS: Attagene TRANS-FACTORIAL HepG2 Assay for M19 Transcription Factor (Internal Marker) (AID 2282974; active = hit-call score of the fitted dose curve at least 0.9, where 1 is the maximum). As to conditions: HepG2 Attagene TRANS-FACTORIAL M19 internal marker reporter. An outline of the steps:
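After transfection of HepG2 with GAL4-UAS-driven reporter constructs, cells are dosed for 24 h. Total RNA is reverse-transcribed, reporter sequences PCR-amplified and labelled, then HpaI-digested and sized by capillary electrophoresis.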

Assay [5] is described as follows: ATG_GAL4_TRANS: Attagene TRANS-FACTORIAL HepG2 Assay for GAL4 (Internal Marker) (AID 2282976; active = hit-call score of the fitted dose curve at least 0.9, where 1 is the maximum). As to conditions: HepG2 Attagene TRANS GAL4 internal marker reporter. An outline of the steps:
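RT-PCR/capillary electrophoresis readout of reporter mRNA. HepG2, transient MRTU transfection (GAL4-UAS reporters), 24 h compound exposure. Background-control endpoint, positive direction vs DMSO baseline.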

Assay [6] has as its target Nuclear receptor subfamily 1 group I member 3 (Homo sapiens) (UniProt Q14994). Kind of assay: ATG_CAR_TRANS: Attagene TRANS-FACTORIAL HepG2 Assay for human Constitutive Androstane Receptor (CAR) (AID 2282969; active = hit-call score of the fitted dose curve at least 0.9, where 1 is the maximum;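 note: activators raise reporter mRNA above DMSO so AC50 marks induction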). As to conditions: HepG2 Attagene TRANS-FACTORIAL CAR reporter. An outline of the steps:
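Signal is reporter mRNA induction relative to DMSO, measured 24 h after dosing by RT-PCR with fluorescent primer extension and capillary electrophoresis. Human HepG2 liver cells carried transiently transfected chimeric NR-Gal4/GAL4-UAS reporter constructs.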

Assay [7] concerns the target Estrogen-related receptor gamma (Homo sapiens) (UniProt P62508). Kind of assay: ATG_ERRg_TRANS: Attagene TRANS-FACTORIAL HepG2 Assay for human Estrogen-Related Receptor gamma (ERRg) (AID 2282977; active = hit-call score of the fitted dose curve at least 0.9, where 1 is the maximum;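 note: hits increase reporter signal over DMSO so potencies reflect activators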). As to conditions: HepG2 Attagene TRANS reporter, ERRg transactivation. An outline of the steps: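 Induction of reporter transcripts through a chimeric NR-Gal4 protein is quantified in transfected human HepG2 liver cells after 24 h chemical exposure, using RT-PCR with capillary electrophoresis detection and DMSO as baseline.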

Assay [8] is described as follows: ATG_VDRE_CIS: Attagene CIS-FACTORIAL HepG2 Assay for human Vitamin D Receptor Element (VDRE) (AID 2282968). Particulars: HepG2 VDRE cis-reporter transcription, actives raise or lower the signal. An outline of the steps:
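Readout is VDRE-driven reporter mRNA reflecting endogenous factor activity in human HepG2 cells, sampled 24 h post-dose. Quantification used labelled RT-PCR products separated by capillary electrophoresis; bidirectional analysis relative to DMSO.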

Assay [9] has as its target Androgen receptor (Homo sapiens) (UniProt P10275). Kind of assay: ATG_AR_TRANS: Attagene TRANS-FACTORIAL HepG2 Assay for human Androgen Receptor (AR) (AID 2282973; active = hit-call score of the fitted dose curve at least 0.9, where 1 is the maximum). As to conditions: HepG2 Attagene TRANS-FACTORIAL AR reporter transcription. An outline of the steps: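 Readout is reporter transcript abundance, quantified by fluorescent RT-PCR products separated on capillary electrophoresis. Human HepG2 liver cells carried transiently transfected NR-Gal4 chimera plus GAL4-UAS reporter constructs and were dosed for 24 h; activity scored upward versus DMSO.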

Sequence of Estrogen-related receptor gamma (Homo sapiens) (P62508 whole entry, looked up, the tested form may be a part): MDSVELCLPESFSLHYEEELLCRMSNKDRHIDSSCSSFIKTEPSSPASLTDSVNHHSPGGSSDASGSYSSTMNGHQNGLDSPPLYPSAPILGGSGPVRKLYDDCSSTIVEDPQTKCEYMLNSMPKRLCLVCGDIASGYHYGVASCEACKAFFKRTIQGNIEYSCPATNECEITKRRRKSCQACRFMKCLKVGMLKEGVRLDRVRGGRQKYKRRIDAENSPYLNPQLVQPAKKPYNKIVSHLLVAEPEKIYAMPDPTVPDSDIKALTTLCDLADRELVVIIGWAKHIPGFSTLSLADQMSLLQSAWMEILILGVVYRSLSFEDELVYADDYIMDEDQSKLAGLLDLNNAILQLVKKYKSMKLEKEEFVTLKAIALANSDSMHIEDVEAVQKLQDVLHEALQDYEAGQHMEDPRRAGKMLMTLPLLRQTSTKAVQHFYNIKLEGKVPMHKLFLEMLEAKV
Sequence of X-box-binding protein 1 (Homo sapiens) (P17861 whole entry, looked up): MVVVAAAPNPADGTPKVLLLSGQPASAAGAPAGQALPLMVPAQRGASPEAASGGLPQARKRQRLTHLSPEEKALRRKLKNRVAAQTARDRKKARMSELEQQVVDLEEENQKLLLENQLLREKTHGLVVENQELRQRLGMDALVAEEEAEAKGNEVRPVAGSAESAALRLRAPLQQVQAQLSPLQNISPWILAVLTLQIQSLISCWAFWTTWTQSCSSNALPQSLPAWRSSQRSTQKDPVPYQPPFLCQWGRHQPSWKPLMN
Sequence of Nuclear receptor subfamily 1 group I member 3 (Homo sapiens) (Q14994 whole entry, looked up, the tested form may be a part): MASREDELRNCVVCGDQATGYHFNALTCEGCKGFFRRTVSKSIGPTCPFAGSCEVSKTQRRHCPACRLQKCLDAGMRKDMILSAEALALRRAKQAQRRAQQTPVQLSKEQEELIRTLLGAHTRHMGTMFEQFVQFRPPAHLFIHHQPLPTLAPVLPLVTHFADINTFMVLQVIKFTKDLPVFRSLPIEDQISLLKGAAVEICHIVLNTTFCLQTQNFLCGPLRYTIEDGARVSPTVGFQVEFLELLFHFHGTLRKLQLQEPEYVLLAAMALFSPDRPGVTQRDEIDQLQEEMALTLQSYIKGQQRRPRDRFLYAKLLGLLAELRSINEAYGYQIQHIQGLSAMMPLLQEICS
Sequence of Androgen receptor (Homo sapiens) (P10275 whole entry, looked up, the tested form may be a part): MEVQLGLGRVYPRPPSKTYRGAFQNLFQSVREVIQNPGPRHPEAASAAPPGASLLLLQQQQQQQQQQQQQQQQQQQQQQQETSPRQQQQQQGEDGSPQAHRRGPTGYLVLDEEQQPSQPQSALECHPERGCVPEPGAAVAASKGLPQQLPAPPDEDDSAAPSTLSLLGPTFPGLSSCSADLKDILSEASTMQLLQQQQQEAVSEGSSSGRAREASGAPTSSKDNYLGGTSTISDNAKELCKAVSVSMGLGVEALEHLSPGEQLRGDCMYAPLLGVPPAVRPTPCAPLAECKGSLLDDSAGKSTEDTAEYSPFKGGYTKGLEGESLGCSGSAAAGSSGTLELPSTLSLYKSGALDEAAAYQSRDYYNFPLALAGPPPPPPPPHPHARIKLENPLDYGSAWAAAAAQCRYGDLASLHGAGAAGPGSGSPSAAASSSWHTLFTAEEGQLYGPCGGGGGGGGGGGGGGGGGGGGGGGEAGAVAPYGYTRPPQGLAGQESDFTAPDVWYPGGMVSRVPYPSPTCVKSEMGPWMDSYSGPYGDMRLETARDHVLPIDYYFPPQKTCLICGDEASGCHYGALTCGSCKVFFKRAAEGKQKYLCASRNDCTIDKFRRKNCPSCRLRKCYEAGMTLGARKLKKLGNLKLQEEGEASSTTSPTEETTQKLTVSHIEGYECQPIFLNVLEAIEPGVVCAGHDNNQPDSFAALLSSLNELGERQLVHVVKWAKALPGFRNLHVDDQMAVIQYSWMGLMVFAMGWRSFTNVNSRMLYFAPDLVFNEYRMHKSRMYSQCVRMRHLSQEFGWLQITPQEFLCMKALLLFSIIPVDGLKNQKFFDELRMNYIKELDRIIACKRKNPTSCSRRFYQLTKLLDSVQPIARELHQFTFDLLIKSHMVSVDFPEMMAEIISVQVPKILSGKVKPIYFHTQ

Turning to `Cn1cc(-c2ccccc2)c(=O)c(-c2cccc(C(F)(F)F)c2)c1`, the compound was called inactive in [1], in [2], in assay [3], in assay [4] and in assay [5].

`Cc1ccc(N)cc1`: the compound was called inactive in assay [1], in assay [2], in assay [6], in assay [3], in assay [4] and in [7].

Take `ClC1=C(Cl)C2(Cl)C3C(Cl)C=CC3C1(Cl)C2(Cl)Cl` (stereo not given): the compound was called inactive in assay [1], in assay [2] and in assay [3].

For the compound `CCOc1cccc(C2(N3CCN(c4ccccc4)CC3)CCC(C)CC2)c1` (stereo not given), the compound was called inactive in assay [1], in [2], in assay [8], in assay [3] and in assay [5].

Take `C[N+](C)(C)CC1CO1` (stereo not given): the compound was classed as inactive in assay [1], in assay [2], in assay [3] and in assay [4].

As to `CCCCCCCCOC(=O)c1ccc(C(=O)OCCCCCCCC)c(C(=O)OCCCCCCCC)c1`, the compound was classed as inactive in assay [1], in assay [2], in [3] and in assay [4].

For `O=C(Oc1ccc(Br)cc1)N1CCN2CCC1CC2`, the result in assay [1], in assay [2], in assay [8], in assay [3], in assay [4] and in assay [5] was inactive.

`CS(=O)(=O)NC(=O)c1cc(Oc2ccc(C(F)(F)F)cc2Cl)ccc1[N+](=O)[O-]`: the compound was called inactive in assay [1], in assay [2], in [8], in assay [3], in assay [4] and in [5].

As to `CCCCCCCCn1sccc1=O`, the compound was called inactive in assay [1], in assay [2], in assay [4], in assay [5] and in [7]. Also, the AC50 is 16.7 µM (active) in assay [8] and 16.5 µM (active) in assay [3].

Take `C[C@]12C=CC3=C4CCC(=O)C=C4CC[C@H]3[C@@H]1CC[C@@H]2O`: the compound was called inactive in [1], in [2], in [3] and in [4]. Besides, the AC50 in assay [3] was 134 µM (active) and 10.7 µM (active).

Regarding `ClCCOCCCl`, the compound was classed as inactive in assay [1], in assay [2], in assay [3] and in [4].

Take `CCN(CC)CCO`: the result in assay [1], in assay [2] and in assay [3] was inactive.

Take `CC(C)COC(=O)c1ccccc1C(=O)OCC(C)C`: the outcome in assay [1], in [2] and in assay [4] was inactive. The AC50 in [3] is 65.8 µM (active).

Consider `CN(C)[C@@H]1C(=O)C(C(N)=O)=C(O)[C@@]2(O)C(=O)C3=C(O)c4c(O)cccc4[C@@](C)(O)[C@H]3C[C@@H]12`, for which the compound was called inactive in [1], in assay [2], in assay [3] and in assay [4].

On to `N#CC(Br)Br`, for which the outcome in assay [1], in assay [2], in assay [6], in [3] and in assay [5] was inactive.

For `CCCCOC(=O)c1ccccc1C(=O)OCc1ccccc1`, the result in [1], in [2], in assay [6], in [3], in assay [4] and in assay [5] was inactive.

In the case of `CCC(C)c1ccc(O)cc1` (stereo not given), the result in assay [1], in assay [2], in [6], in [4], in assay [5] and in [7] was inactive. Besides, in assay [3], the AC50 was 51.8 µM (active).

In the case of `N#CC(Br)(Br)C(N)=O`, the result in assay [1], in assay [2], in assay [8], in assay [3] and in [4] was inactive.

For the compound `[As]#[In]`, the result in [1], in [2], in assay [3] and in [5] was inactive.

In the case of `CCC12COCN1COC2`, the result in assay [1], in [2], in assay [8], in [3], in [4] and in assay [5] was inactive.

For `CC(C)(C)C(O)(CCc1ccc(Cl)cc1)Cn1cncn1` (stereo not given), the compound was classed as inactive in assay [1], in [2], in assay [8], in [3], in assay [4] and in assay [5].

For `CN(C)C(=O)Nc1ccc(Cl)cc1`, the call in assay [1], in assay [2], in assay [8], in [3] and in assay [5] was inactive.

On to `O=C(Nc1ccccc1)c1ccccc1I`, for which the call in [1], in assay [2], in assay [3], in [9] and in [4] was inactive.

As to `CCC[CH2][Sn]([Cl])([CH2]CCC)[CH2]CCC`, the result in assay [1], in [2] and in assay [4] was inactive. Further, the AC50 in [8] is 0.412 µM (active); in assay [3], 0.639 µM (active).
